High-throughput results deposited in PubChem BioAssay by National Center for Advancing Translational Sciences (NCATS).
HT1080-NT tox – kills 2HG-producing HT-1080-NT fibrosarcoma cells; HT-1080-NT fibrosarcoma viability, CellTiter-Glo ATP luminescence, 48 h; Potency, µM (top dose mostly 46.1 µM), for inactives: at the highest dose activity, negative = less viability, actives largely listed as cytotoxic; 360,000 compounds, 1.6% hits;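 also: NT is the 2HG producing partner of a matched IDH1 knockdown line; potency is read from the fitted curve at half-maximal effect; 0% = DMSO-treated cells and -100% = media-only wells without cells; nearly all actives have a fitted effect of over 55% in size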
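Read-out is CellTiter-Glo luminescence after 10 minutes at room temperature, following 48 hours' compound treatment of HT-1080-NT cells (750 cells/well, RPMI, 5% FBS, 37 degrees C).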
TDP1 cell noCPT – qHTS for Inhibitors of human tyrosyl-DNA phosphodiesterase 1 (TDP1): qHTS in cells in absence of CPT; DT40 Tdp1-/- hTDP1 cells, no CPT, ATP luminescence, 48 h; Potency, µM (highest dose often 46.2 µM), for inactives: top-dose activity change, negative = growth inhibition, actives largely listed as inhibitors; 420,000 compounds, 15% hits; also: potency is read from the fitted curve at half-maximal effect; nearly all actives have a fitted effect of over 55% in size
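Cells were dispensed at 400 per well, compounds added by pin tool, plates incubated ≥48 hr at 37 °C, then CellTiter-Glo added for 30 min at room temperature before luminescence reading. Line: DT40 Tdp1-/- complemented with hTDP1; camptothecin omitted.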
ALOX12 inh – ALOX12 (human) lipoxygenase inhibition | 580,000 compounds, 1.1% hits | purified 12hLO, xylenol orange hydroperoxide absorbance | Potency, µM (doses to about 108 µM), for the others: at the top dose activity change, negative = inhibition, actives largely listed as inhibitors | AID 1671190 | P18054; also: potency is read from the fitted curve at half-maximal effect
Target sequence (P18054 whole entry, looked up): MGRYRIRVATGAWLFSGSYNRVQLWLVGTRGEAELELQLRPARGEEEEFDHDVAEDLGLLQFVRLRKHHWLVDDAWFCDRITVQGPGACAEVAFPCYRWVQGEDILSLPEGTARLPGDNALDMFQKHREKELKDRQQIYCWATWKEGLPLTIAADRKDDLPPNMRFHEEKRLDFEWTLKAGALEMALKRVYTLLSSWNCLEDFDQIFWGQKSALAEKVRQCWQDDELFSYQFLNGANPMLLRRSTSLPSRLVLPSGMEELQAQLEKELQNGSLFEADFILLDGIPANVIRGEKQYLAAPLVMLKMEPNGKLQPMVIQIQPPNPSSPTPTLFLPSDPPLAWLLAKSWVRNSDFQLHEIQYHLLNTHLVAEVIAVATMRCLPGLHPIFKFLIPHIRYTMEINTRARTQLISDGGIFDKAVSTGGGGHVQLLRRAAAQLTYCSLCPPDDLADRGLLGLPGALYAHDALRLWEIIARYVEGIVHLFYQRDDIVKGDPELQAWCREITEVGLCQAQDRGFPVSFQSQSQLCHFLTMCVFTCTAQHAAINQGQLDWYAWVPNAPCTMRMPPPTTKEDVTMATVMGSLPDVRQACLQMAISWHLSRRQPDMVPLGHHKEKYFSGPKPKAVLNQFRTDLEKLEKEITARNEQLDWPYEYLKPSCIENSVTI
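Purified human 12hLO (150 nM final) in 25 mM Hepes, 0.01% Triton X-100, pH 7.0 was preincubated 15 min at room temperature with compound. Then 40 uM arachidonic acid was added, 30 min. Hydroperoxide was read by Fe-XO absorbance ratio 573/405 nm.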
HT1080 IDH1KD tx – kills HT-1080 cells with IDH1 knockdown. HT-1080 IDH1 knockdown viability, ATP luminescence, 48 h. Potency, µM (highest dose often 46.1 µM), for the others: top-dose activity, negative = toxicity, usual class: cytotoxic. 360,000 compounds, 2% hits. AID 686971;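 also: potency is read from the fitted curve at half-maximal effect; 0% = DMSO wells and -100% = cell-free medium wells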
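In this qHTS, HT-1080 cells depleted of IDH1 are exposed for 48 h at 37 °C to compound titrations. Toxicity is scored from CellTiter-Glo luminescence, with DMSO as full viability and medium alone as none.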
TDP1 cell CPT – growth inhibition of DT40 Tdp1-/-;hTDP1 cells with camptothecin (screen for TDP1 inhibitors). chicken DT40 Tdp1-/-;hTDP1 cells + 20 nM CPT, ATP luminescence, 48 h. Potency, µM (doses to about 46.2 µM), for inactives: at the highest dose activity change, negative = growth inhibition, usual class: inhibitors. 420,000 compounds, 12% hits; also: potency is read from the fitted curve at half-maximal effect; nearly all actives have a fitted effect of over 55% in size
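Chicken DT40 Tdp1-/- cells stably complemented with human TDP1 were seeded at 400 cells/well in medium containing 20 nM camptothecin, exposed to pin-transferred compounds, and grown at 37 °C for at least 48 hr. Viability was read as ATP luminescence.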
IL1B secr inh – inhibitors of inflammasome signaling (IL-1 beta secretion); THP-1 LPS/ATP IL-1B secretion, AlphaLISA, 16 h; stronger effect = lower value; activity change, % at 57.5 µM; 360,000 compounds, 4.7% hits; AID 743279; in the data active = activity change below about -50%; inconclusive = mostly about -30% to -49%
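THP-1 cells pretreated 1 hr with compounds (up to 57.5 uM final), then stimulated with LPS (250 ng/mL final) plus ATP (1.25 mM final); secreted IL-1B measured by AlphaLISA after 16 hr, decreased signal indicating inhibition.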
An asterisk follows results filed as active; i = inactive; ? = inconclusive; nt = not tested or not shown; [ ] = remark or other dose. This is one part of a sample in which hits are shown more often than they occur. Unless noted, calls follow the shape of the dose curve; as a rule, active = well fitted curve in the direction sought with a large enough effect; inconclusive = small, poorly fitted or top-dose-only effect, or another doubt; inactive = no such curve, though single readings can be large; an effect the other way counts as inactive or inconclusive. Unless noted, % is scaled to controls: 0 for no effect and ±100 for the full control effect.

SMILES	HT1080-NT tox	TDP1 cell noCPT	ALOX12 inh	HT1080 IDH1KD tx	TDP1 cell CPT	IL1B secr inh
CCOC(=O)N1CCN(Cc2nc3cc(NC(=O)c4cccs4)ccc3n2CC)CC1	?	25.9µM*	2.4%	?	23.1µM*	?
CCCCN(CCCC)c1ccc(Cn2ccc3ccccc32)cc1	nt	8.91µM*	nt	nt	7.94µM*	nt
CC(C)(C)C(=O)N1N=C(c2cccs2)CC1c1ccc2nccnc2c1 (centres undefined)	nt	nt	1.3%	nt	nt	nt
Cc1[nH]c2ccccc2c1/C=C/c1nc2ccccc2c(=O)n1-c1ccc([N+](=O)[O-])cc1	-6.4%	2.06µM*	0.7%	1.9%	?	0.0
O=c1c(O)c(-c2ccc(O)cc2)oc2ccc(O)cc12	nt	13.3µM*	nt	nt	13.3µM*	nt
CC(C)c1cccc(NC(=O)CC2(C(=O)O)CCCCC2)c1	nt	nt	-39.5%	nt	nt	nt
CC(C)(C)C(=O)CSc1nnc(COc2ccccc2Cl)n1C1CC1	nt	nt	52.4%	nt	nt	nt
N#C/C(=N\Nc1ccc(S(=O)(=O)N2CCc3ccccc32)cc1)C(N)=S	10.3µM*	11.6µM*	15.8µM*	9.2µM*	-18.4%	-0.4
O=[N+]([O-])c1ccc(/C=N/Nc2ccc(C(F)(F)F)cn2)cc1	nt	nt	-21.6%	nt	nt	nt
CNC(=O)CCn1ncc2cc(OCc3ccccc3-c3ccc(F)cc3C)ccc21	nt	nt	63.1µM*	nt	nt	nt
N#Cc1nc(-c2ccc([N+](=O)[O-])cc2)oc1N1CCN(CCO)CC1	nt	nt	-27.1%	nt	nt	nt
Cc1cc(-n2c(C)nc3ccccc3c2=O)ccc1NC(=O)c1ccccc1[N+](=O)[O-]	nt	16.4µM*	-19.4%	nt	18.4µM*	nt
COc1ccccc1CNC(=O)Cc1c(C)c2cc3c(C)coc3c(C)c2oc1=O	nt	11.6µM*	-23.5%	nt	16.4µM*	nt
CCn1c(CN2CCCCC2)nc2cc(NC(=O)c3ccccc3[N+](=O)[O-])ccc21	nt	?	-1.4%	nt	?	nt
O=C(CS(=O)(=O)c1cccc2nsnc12)N1CCN(c2cccc(C(F)(F)F)c2)CC1	nt	20.6µM*	-5.8%	nt	8.2µM*	nt
CN(C1CCCCC1)S(=O)(=O)c1ccc(S(=O)(=O)N2CCCC2)cc1	-20.4%	?	-3.0%[57.4 µM]	5.5%[9.24 µM]	?	2.6
COc1ccc(-c2csc(C(O)(c3ccccc3)C(F)(F)F)n2)cn1 (centres undefined)	23.1µM*	?	?	-29.1%	?	-18.1
COc1ccc(S(=O)(=O)NCc2cccnc2)cc1Br	0.0%	5.8µM*	55.4%	16.4µM*	4.61µM*	0.0
OCCNCc1cc(Br)ccc1OCc1ccc(Cl)cc1Cl	23.1µM*	9.2µM*	-20.3%	?	18.4µM*	?
CCCC(=O)N1CCC(C(=O)NCC2(c3ccc(F)cc3)CC2)CC1	nt	nt	30.0%	nt	nt	nt
O=C(NCc1ccc(F)cc1)c1c2c(nc3ccccc13)C(=O)N(C1CCCCC1)C2	nt	?	-25.0%	nt	?	nt
CCc1nnc(NC(=O)CSc2nccn2Cc2ccccc2)s1	nt	20.6µM*	-6.0%	nt	?	nt
CCOc1ccc2cc(-c3csc(Nc4ccccc4F)n3)c(=O)oc2c1	nt	nt	-7.2%	nt	nt	nt
COc1ccccc1[C@@]1(C)ON(c2ccccc2C(F)(F)F)C1=O	-21.9%	?	4.2%	-20.2%	?	-94.3*
CCN(CCNC(=O)C1CCCN(Cc2nc(-c3ccc(OC)cc3)oc2C)C1)c1ccccc1 (centres undefined)	?	23.1µM*	0.0%	-29.7%	16.4µM*	-72.7*
SMILES	HT1080-NT tox	TDP1 cell noCPT	ALOX12 inh	HT1080 IDH1KD tx	TDP1 cell CPT	IL1B secr inh
O=C(c1cccc(F)c1)N1CCC2(CC1)CCN(c1cccc(-c3ccccc3)c1)CC2	nt	16.4µM*	?	nt	?	nt
C(=C\c1ccccc1)/CN1CCN(C(c2nnnn2C2CCCCC2)C2CC2)CC1 (centres undefined)	?	16.4µM*	-16.6%	?	?	-5.4
O=C(NCc1ccccc1)c1c2c(nc3ccccc13)C(=O)N(C1CCCCC1)C2	nt	18.4µM*	-24.4%	nt	16.4µM*	nt
COc1ccc(-c2noc(-c3cccn3CC(=O)Nc3cccc(Cl)c3C)n2)cc1F	nt	nt	4.2%	nt	nt	nt
c1ccc(CCn2c(SCc3ccccc3)nnc2-c2ccncc2)cc1	-5.2%	-12.3%	38.0%	-2.0%	-10.9%	13.4
CC(C)N1C(=O)C2(CCN(C(=O)c3ccc(Cl)cc3)C2)c2ccccc21 (centres undefined)	nt	nt	-1.2%[6.33 µM]	nt	nt	nt
COCC(=O)N1CCC(Oc2ccc(C(=O)NCCCC3CCCC3)cc2)CC1	-17.1%	18.4µM*	-1.8%	-14.1%	13µM*	i
CCOc1cc(N2CCOCC2)c(OCC)cc1NC(=O)C(C)C	19.9%	-14.5%	3.8%	18.6%	-22.4%	14.2
COc1ccc(-n2nc(C(=O)N3CCCCC3)c3c4ccccc4n(C)c3c2=O)cc1Cl	nt	16.4µM*	-8.2%	nt	4.11µM*	nt
CNC(=O)c1cc(S(=O)(=O)NC2CCCCCC2)ccc1C	15.4%	-0.9%	0.0%	9.2%	?	32.1
CC1(C)Cc2ccccc2-c2nnc(SCC(=O)Nc3ccc4c(c3)OCO4)n21	0.9%	?	-5.0%	-2.3%	16.4µM*	?
O=C(NCCCc1nc2ccccc2n1Cc1ccc(Cl)cc1Cl)c1ccco1	nt	?	?	nt	23.1µM*	nt
Cc1ccc(S(=O)(=O)CCC(=O)OCC(=O)c2ccc3c(c2)-c2ccccc2C3)cc1	nt	nt	14.7%	nt	nt	nt
CCc1c(C)nc2[nH]nc(-c3ccccc3C)n2c1=O	-5.3%	14.6µM*	11.2%	-9.8%	?	-15.3
CCOc1cc(/C=N/NC(=O)c2ccccc2-n2cccc2)ccc1O	?	?	-5.5%	?	?	29.6
COC(=O)c1ccc(CNC(=O)c2ccc(Oc3ccccc3)cc2)cc1	nt	nt	46.1%	nt	nt	nt
CN(C(=O)c1sc2nc(N3CCOCC3)c3c(c2c1N)CCCC3)c1ccccc1	-11.1%	23.1µM*	?	-24.2%	?	-1.1
